The target of test [1] is Estrogen receptor beta (Homo sapiens) (UniProt Q92731). Put plainly: qHTS assay to identify small molecule agonists of the estrogen receptor beta (ER-beta) signaling pathway (AID 1259377; active = well fitted activation curve with a large enough effect in the signal ratio in the repeat runs, not every such curve was filed as active; the % refers to the signal ratio). In a few lines:
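Ratiometric beta-lactamase FRET read-out came after 2 h substrate loading at room temperature. It followed 16 h compound treatment at 37C of GripTite HEK293T cells carrying a UAS-bla reporter, plated in 2% charcoal-stripped FBS medium.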

Test [2] has the same target. Put plainly: qHTS assay to identify small molecule antagonists of the estrogen receptor beta (ER-beta) signaling pathway (AID 1259378; active = well fitted inhibition curve with a large enough effect in the signal ratio in the repeat runs, not every such curve was filed as active; the % refers to the signal ratio). In a few lines: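 ER-beta-UAS-bla HEK293T (GripTite) cells in 2% charcoal-stripped FBS medium were preincubated 6 hr at 37C, dosed with compound, then stimulated with 1 nM E2 (final) for 16 hr; beta-lactamase reporter read by B/G FRET fluorescence after 2 hr substrate loading.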
In general terms: In qHTS, concentration-response curves come from the screen itself.

Test [3] in a line: qHTS assay to identify small molecule agonists of the androgen receptor (AR) signaling pathway in the presence of an antagonist - cell viability counter screen (AID 1259379).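 Also: MDA-kb2 human breast cancer cells carrying an MMTV luciferase reporter; series mostly up to about 92 µM; nearly all actives have a fitted effect of over 25% in size.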 An outline of the steps:
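Each compound was tested at 15 concentrations on MDA-kb2 cells in the presence of 3.0uM nilutamide. Viability was measured by CellTiter-Fluor fluorescence after a 16 hr incubation at 37C in a CO2-free atmosphere.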

Test [4] can be described thus: qHTS assay to identify small molecule agonists of the estrogen receptor beta (ER-beta) signaling pathway - cell viability counter screen (AID 1259380). Also: nearly all actives have a fitted effect of over 30% in size. Also: potency is read from the fitted curve at half-maximal effect. In a few lines: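 Compounds dissolved in DMSO were pin-transferred onto ER-beta-UAS-bla HEK293T cells that had settled 6 hr, and exposure ran 16 hr at 37C. Following the reporter read, CellTiter-Glo luminescence after 30 min at room temperature indicated cytotoxicity.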

Test [5] is described as follows: qHTS assay to identify small molecule antagonists of the estrogen receptor beta (ER-beta) signaling pathway - cell viability counter screen (AID 1259382). Also: series mostly up to about 92 µM; nearly all actives have a fitted effect of over 55% in size. In a few lines: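 CellTiter-Glo ATP luminescence measured after the LiveBLAzer read in the same wells; ER-beta-UAS-bla HEK293T cells, 16 hr compound treatment with 1nM 17-beta-estradiol agonist at 37C, 5% CO2.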

In test [6] the target is Estrogen receptor (Homo sapiens) (UniProt P03372). Nature of the test: qHTS assay to identify small molecule agonists of the estrogen receptor alpha (ER-alpha) signaling pathway in the presence of an antagonist (AID 1259383; calls by dose curve; also: nearly all actives have a fitted effect of over 15% in size; also: potency is read from the fitted curve at half-maximal effect; as to activation: top concentration of the series differs between compounds). An outline of the steps:
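Luminescent ERE-luciferase reporter, VM7Luc4E2 cells (endogenous ER-alpha); 10.0nM ICI-182,780 final; 15-point compound titration; 22hr at 37C; ONE-Glo, 30min RT.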

Test [7] is described as follows: qHTS assay to identify small molecule agonists or antagonists of the thyroid stimulating hormone receptor (TSHR) signaling pathway - wild type cell line counter screen (AID 1259384; calls by dose curve). An outline of the steps: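 Wild-type HEK293 cells were plated 18 h at 37 C/5% CO2, pin-dosed with compound plus Ro20-1724 medium, held 30 min at room temperature, then given cAMP-d2 and anti-cAMP-cryptate; fluorescence was read after 1 h. Fifteen concentrations, triplicate.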

For test [8], the target named is Thyrotropin receptor (Homo sapiens) (UniProt P16473). Nature of the test: qHTS assay to identify small molecule antagonists of the thyroid stimulating hormone receptor (TSHR) signaling pathway (AID 1259385; calls by dose curve; also: nearly all actives have a fitted effect of over 20% in size). In a few lines:
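TSHR-HEK293 cells were plated and held 18 h at 37C/5% CO2, then given compound plus Ro20-1724 and stimulated with TSH at 1.5 ng/mL final. After 30 min at room temperature, cAMP was detected with cAMP-d2/anti-cAMP-cryptate (1 h) by fluorescence.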

Test [9] can be described thus: qHTS assay to identify small molecule agonists of the estrogen receptor alpha (ER-alpha) signaling pathway in the presence of an antagonist - cell viability counter screen (AID 1259386).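 Also: series mostly up to about 92 µM; cells exposed to compounds for 22 h at 37 °C before the viability read; nearly all actives have a fitted effect of over 30% in size.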 In a few lines:
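Using estrogen-depleted VM7Luc4E2 cells, the 15-concentration compound series was applied together with 10.0nM ICI-182,780 and incubated 22hr at 37C/5% CO2. Cell viability was then scored by CellTiter-Fluor.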

The target in test [10] is Progesterone receptor (Homo sapiens) (UniProt P06401). Nature of the test: qHTS assay to identify small molecule agonists of the progesterone receptor (PR) signaling pathway (AID 1346784; calls by dose curve; also: nearly all actives have a fitted effect of over 30% in size). In a few lines: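 Agonist qHTS: compounds pinned onto 3,000 PR-UAS-bla HEK 293T cells per well in charcoal-stripped serum medium, 16hr at 37C, then beta-lactamase activity measured by LiveBLAzer FRET fluorescence after 2 hours at room temperature.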

Test [11] shares this target. Nature of the test: qHTS assay to identify small molecule antagonists of the progesterone receptor (PR) signaling pathway (AID 1346795; active = well fitted inhibition curve with a large enough effect in the signal ratio in the repeat runs, not every such curve was filed as active; the % refers to the signal ratio). In a few lines:
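Antagonist mode with agonist R5020 at 1 nM final and 16 hr incubation at 37C. Reporter was beta-lactamase driven by UAS in HEK293T (PR-UAS-bla), 2% charcoal-stripped serum; signal from LiveBLAzer FRET substrate, 2 hr at room temperature.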

A short description of test [12]: qHTS assay to identify small molecule antagonists of the progesterone receptor (PR) signaling pathway - cell viability counter screen (AID 1346798). Also: series mostly up to about 92 µM; nearly all actives have a fitted effect of over 50% in size. In a few lines:
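Cytotoxicity read as CellTiter-Glo luminescence (30 min, room temperature) in the same wells as the beta-lactamase readout. HEK293T PR-UAS-bla cells in charcoal-stripped 2% FBS received compound and R5020, then 16 h at 37C, 5% CO2.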

Test [13] in a line: qHTS assay to identify small molecule antagonists of the TGF-beta/Smad signaling pathway - cell viability counter screen (AID 1346824). Also: nearly all actives have a fitted effect of over 50% in size. In a few lines:
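SBE-bla HEK 293T cells were plated overnight at 37 C, then given compounds in DMSO plus TGF-beta1 (added as 0.25 ng/mL solution) for 5 hr. After the bla read, CellTiter-Glo was added to the same wells and luminescence read after 30 min at room temperature.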

Test [14] can be described thus: qHTS assay to identify small molecule agonists of the TGF-beta/Smad signaling pathway - cell viability counter screen (AID 1346829). Also: top concentration of the series differs between compounds; nearly all actives have a fitted effect of over 45% in size. In a few lines: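 Luminescence from CellTiter-Glo, read after a 30 min room-temperature incubation, gives cell viability of SBE-bla HEK 293T cells treated 5 hr with compounds at 37 C.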
Test [15] can be described thus: qHTS assay to identify small molecule agonists of the TGF-beta/Smad signaling pathway (AID 1346859; active = well fitted activation curve with a large enough effect in the signal ratio in the repeat runs, not every such curve was filed as active; the % refers to the signal ratio; also: series mostly up to about 77 µM). In a few lines:
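Fluorescence (ex 405 nm; em 460 and 530 nm) was read 2 h after LiveBLAzer FRET substrate at RT. The preceding compound treatment of overnight-plated SBE-bla HEK293T cells lasted 5 h at 37 C.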

Test [16] has as its target Thyrotropin-releasing hormone receptor (Homo sapiens) (UniProt P34981). Nature of the test: qHTS assay to identify small molecule antagonists of the thyrotropin-releasing hormone receptor (TRHR) signaling pathway (AID 1346877; active = well fitted inhibition curve with a large enough effect in the repeat runs, not every such curve was filed as active; also: series mostly up to about 51 µM). An outline of the steps:
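Calcium signal in dye-loaded TRHR/HEK293 cells; compounds added 5 min before TRH (1 nM final); fluorescence monitored 3 min at 1 s steps.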

Test [17] has the same target. Nature of the test: qHTS assay to identify small molecule agonists of the thyrotropin-releasing hormone receptor (TRHR) signaling pathway (AID 1346891; calls by dose curve; also: series mostly up to about 58 µM). An outline of the steps:
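Agonist-mode intracellular calcium readout: kinetic fluorescence over 3 min at 1 s intervals after compound addition to TRHR-HEK293 cells (18 h seeded, 2 h dye-loaded at 37 C). Fifteen concentrations, triplicates.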

A short description of test [18]: qHTS assay to identify small molecule antagonists of the sonic hedgehog signaling (Shh) pathway (AID 1259369; calls by dose curve; also: nearly all actives have a fitted effect of over 45% in size). An outline of the steps:
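Read-out is luminescence from a firefly luciferase gene controlled by the Gli1 response element, in 3T3Gli1-Luc cells pre-incubated 4hr then exposed to compounds and conditioned medium for 24hr.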

The nature of test [19]: qHTS assay to identify small molecule agonists of the progesterone receptor (PR) signaling pathway - cell viability counter screen (AID 1346799; calls by dose curve; also: nearly all actives have a fitted effect of over 45% in size). An outline of the steps:
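Cytotoxicity measured by CellTiter-Glo luminescence (30 min, RT) in the same wells as the PR beta-lactamase agonist read. Those HEK293T cells had 16 h compound treatment at 37 C in 2% charcoal-stripped FBS medium.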

Test [20] deals with Androgen receptor (Homo sapiens) (UniProt P10275). Put plainly: qHTS assay to identify small molecule agonists of the androgen receptor (AR) signaling pathway in the presence of an antagonist (AID 1259381; calls by dose curve; also: nearly all actives have a fitted effect of over 15% in size). An outline of the steps: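 Plated MDA-kb2 cells (3,000/well) were pre-incubated 5hr, given nilutamide (3.0uM final) or buffer, then dosed with compounds in DMSO at 15 concentrations. Luciferase activity was quantified by luminescence after 16hr at 37C.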

Results filed as inconclusive are left out. Active and inactive are the calls of the source. Unless noted, calls follow the shape of the dose curve; as a rule, active = well fitted curve in the direction sought with a large enough effect in the repeat runs; inconclusive = weak or mixed curves; inactive = no such curve, though single readings can be large; an effect the other way counts as inactive or inconclusive.
% is scaled to controls: 0 for no effect and ±100 for the full control effect.

Chain of Estrogen receptor beta (Homo sapiens) (Q92731 whole entry, looked up): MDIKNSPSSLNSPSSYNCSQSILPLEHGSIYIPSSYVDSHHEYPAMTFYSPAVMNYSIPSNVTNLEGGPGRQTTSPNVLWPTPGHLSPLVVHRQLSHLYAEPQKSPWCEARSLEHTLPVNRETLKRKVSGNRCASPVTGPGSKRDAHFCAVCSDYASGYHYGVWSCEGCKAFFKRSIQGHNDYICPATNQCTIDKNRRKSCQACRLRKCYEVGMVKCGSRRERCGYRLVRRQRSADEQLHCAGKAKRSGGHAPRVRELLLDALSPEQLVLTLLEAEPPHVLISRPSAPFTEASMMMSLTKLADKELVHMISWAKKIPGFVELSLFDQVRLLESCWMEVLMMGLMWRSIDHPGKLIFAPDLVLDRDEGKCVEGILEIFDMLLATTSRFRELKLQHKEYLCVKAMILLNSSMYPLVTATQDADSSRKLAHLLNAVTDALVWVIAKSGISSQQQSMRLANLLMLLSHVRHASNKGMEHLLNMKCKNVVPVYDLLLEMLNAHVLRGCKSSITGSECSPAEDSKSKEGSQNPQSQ
Chain of Thyrotropin-releasing hormone receptor (Homo sapiens) (P34981 whole entry, looked up): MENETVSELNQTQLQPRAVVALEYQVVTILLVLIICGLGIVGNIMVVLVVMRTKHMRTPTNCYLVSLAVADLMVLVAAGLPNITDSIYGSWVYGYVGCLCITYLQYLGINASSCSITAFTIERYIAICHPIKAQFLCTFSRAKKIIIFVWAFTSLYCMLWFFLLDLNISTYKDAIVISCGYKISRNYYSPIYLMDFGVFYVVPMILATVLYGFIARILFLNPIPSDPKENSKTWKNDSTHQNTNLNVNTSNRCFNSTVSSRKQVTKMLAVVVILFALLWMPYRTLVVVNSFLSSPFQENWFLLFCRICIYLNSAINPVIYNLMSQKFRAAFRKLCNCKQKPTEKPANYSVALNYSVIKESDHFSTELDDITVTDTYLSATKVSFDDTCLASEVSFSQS
Chain of Estrogen receptor (Homo sapiens) (P03372 whole entry, looked up): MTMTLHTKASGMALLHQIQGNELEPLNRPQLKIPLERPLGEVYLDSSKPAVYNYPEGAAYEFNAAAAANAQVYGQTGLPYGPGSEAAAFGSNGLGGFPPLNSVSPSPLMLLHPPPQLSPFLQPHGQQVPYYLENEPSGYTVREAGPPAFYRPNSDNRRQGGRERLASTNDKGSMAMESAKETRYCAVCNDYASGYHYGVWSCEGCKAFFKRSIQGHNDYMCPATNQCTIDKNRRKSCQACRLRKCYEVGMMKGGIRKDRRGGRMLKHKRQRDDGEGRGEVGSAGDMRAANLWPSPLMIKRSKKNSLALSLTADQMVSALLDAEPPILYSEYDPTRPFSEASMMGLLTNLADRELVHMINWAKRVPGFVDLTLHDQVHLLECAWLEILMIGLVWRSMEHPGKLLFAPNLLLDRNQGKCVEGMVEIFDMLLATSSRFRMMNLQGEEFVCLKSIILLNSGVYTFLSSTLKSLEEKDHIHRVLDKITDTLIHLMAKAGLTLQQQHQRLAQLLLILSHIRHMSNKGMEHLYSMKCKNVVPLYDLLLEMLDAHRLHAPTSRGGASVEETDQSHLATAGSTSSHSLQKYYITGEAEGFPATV
Chain of Thyrotropin receptor (Homo sapiens) (P16473 whole entry, looked up): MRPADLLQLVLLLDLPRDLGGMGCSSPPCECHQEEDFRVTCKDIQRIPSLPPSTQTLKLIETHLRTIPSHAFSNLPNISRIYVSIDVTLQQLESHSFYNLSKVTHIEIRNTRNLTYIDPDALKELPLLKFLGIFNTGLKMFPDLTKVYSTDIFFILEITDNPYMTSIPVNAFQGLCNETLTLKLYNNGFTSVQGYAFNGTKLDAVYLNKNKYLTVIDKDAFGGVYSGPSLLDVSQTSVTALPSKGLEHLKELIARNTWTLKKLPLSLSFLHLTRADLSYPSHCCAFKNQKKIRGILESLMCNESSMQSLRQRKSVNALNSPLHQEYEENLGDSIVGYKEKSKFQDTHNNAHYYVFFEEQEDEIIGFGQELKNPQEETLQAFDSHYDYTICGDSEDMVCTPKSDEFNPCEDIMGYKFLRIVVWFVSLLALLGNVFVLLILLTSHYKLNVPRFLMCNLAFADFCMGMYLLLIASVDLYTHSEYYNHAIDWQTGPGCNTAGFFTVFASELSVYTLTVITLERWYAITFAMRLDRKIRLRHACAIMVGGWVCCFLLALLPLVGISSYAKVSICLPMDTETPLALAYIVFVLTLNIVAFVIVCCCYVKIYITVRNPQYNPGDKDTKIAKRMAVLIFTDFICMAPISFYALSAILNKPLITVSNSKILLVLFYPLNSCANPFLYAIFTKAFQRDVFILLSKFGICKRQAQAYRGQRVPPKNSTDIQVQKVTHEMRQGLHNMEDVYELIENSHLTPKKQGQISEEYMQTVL
Chain of Progesterone receptor (Homo sapiens) (P06401 whole entry, looked up): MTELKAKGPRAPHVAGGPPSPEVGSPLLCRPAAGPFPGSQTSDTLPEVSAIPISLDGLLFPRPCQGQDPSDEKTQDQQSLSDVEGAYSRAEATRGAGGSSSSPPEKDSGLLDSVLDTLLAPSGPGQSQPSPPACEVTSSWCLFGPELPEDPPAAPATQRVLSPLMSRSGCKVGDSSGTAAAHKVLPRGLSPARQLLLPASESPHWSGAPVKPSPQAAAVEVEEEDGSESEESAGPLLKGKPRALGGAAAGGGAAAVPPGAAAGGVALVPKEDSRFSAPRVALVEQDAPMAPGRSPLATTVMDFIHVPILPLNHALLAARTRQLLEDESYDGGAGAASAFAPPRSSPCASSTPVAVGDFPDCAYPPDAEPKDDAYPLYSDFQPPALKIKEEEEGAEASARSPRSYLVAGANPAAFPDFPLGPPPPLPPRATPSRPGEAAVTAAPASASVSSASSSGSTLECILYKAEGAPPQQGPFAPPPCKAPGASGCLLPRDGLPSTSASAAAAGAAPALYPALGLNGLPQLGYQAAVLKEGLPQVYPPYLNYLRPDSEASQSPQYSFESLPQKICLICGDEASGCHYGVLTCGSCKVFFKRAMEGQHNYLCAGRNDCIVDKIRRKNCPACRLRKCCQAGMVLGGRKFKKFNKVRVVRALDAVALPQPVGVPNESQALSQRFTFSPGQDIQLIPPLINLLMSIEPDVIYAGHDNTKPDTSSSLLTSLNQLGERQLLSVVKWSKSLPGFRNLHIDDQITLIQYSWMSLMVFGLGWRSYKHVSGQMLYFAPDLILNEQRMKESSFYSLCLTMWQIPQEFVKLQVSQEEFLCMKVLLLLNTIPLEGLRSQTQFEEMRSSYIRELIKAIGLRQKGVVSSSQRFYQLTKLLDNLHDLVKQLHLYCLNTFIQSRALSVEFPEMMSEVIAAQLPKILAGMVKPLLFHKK
Chain of Androgen receptor (Homo sapiens) (P10275 whole entry, looked up): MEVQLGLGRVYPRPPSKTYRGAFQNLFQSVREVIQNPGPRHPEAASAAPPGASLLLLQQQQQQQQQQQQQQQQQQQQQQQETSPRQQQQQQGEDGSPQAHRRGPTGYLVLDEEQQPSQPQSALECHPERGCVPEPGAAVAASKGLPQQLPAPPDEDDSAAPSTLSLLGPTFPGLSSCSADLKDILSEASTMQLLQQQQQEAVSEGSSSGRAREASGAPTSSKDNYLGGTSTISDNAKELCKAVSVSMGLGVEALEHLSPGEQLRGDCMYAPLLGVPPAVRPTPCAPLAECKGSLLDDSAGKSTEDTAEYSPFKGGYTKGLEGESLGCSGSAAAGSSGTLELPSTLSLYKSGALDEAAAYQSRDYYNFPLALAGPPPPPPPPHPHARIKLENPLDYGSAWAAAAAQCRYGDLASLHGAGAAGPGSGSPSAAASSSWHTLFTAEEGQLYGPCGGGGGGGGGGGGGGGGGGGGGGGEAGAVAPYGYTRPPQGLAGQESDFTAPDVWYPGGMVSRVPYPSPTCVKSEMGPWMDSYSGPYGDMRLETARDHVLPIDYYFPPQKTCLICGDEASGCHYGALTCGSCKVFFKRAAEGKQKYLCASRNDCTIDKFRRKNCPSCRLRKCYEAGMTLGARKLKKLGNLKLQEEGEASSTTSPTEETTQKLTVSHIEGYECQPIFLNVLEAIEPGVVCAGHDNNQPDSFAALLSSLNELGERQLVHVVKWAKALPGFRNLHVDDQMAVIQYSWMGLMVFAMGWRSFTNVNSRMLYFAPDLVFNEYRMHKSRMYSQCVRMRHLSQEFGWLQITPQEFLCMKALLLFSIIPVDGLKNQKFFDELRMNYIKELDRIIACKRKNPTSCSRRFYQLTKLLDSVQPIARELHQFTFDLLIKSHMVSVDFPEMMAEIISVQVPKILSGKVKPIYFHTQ

Take `COc1ccc(C(O)(c2cncnc2)C2CC2)cc1` (stereo not drawn): the Potency result in [1], in test [2], in [3], in test [4], in test [5] and in test [6] was “inactive” each time. Besides, the Potency result in test [8], in [9], in test [10], in test [11], in test [12] and in [13] was “inactive” in each case. For the same compound, the Potency entry in [14] and in test [16] was “inactive” throughout. Also, the compound was classed as inactive in test [7], in test [15] and in test [17].

Take `CCCBr`: the Potency entry in test [18], in test [3], in [4], in test [5], in test [6] and in test [10] was “inactive” throughout. Also, the Potency result in [11], in [12], in [19], in [13], in test [14] and in test [16] was “inactive” throughout. In addition, the call in [15] and in test [17] was inactive.

As to `O=C(O)C(F)(F)C(F)(F)C(F)(F)C(F)(F)C(F)(F)C(F)(F)C(F)(F)C(F)(F)F`, the Potency entry in test [18], in test [3], in [6], in [8], in test [10] and in test [12] was “inactive” in each case. Further, the Potency entry in [13], in test [14] and in [16] was “inactive” in each case. In addition, the Potency in [4] is 12.2 µM (active). The call in [15] and in test [17] was inactive.

Take `O=C(O)c1cc(I)cc(I)c1I`: the Potency entry in test [3], in [4], in test [5], in test [6], in test [8] and in [9] was “inactive” in each case. The Potency entry in [11], in test [12], in [19], in [13], in test [14] and in [16] was “inactive” throughout. In test [17], the compound was classed as inactive.

`CCC1(C2=NCCN2)Cc2ccccc2O1` (stereo not drawn): the Potency result in [3], in [4], in test [20], in test [5], in test [8] and in [10] was “inactive” each time. The Potency entry in test [11], in [12], in test [19], in [13], in test [14] and in [16] was “inactive” each time. In addition, the Potency in test [6] was 3.35 µM (active). Also, the call in test [7], in [15] and in [17] was inactive.

Turning to `COc1cc(C[C@@H](C)N)c(OC)cc1Br`, the Potency entry in test [3], in test [6], in test [8], in test [9], in test [10] and in test [13] was “inactive” throughout. Besides, the Potency result in [14] and in [16] was “inactive” in each case. Also, in test [4], the Potency was 35.3 µM (active). Also, the result in [7], in [15] and in test [17] was inactive.

As for `Nc1c(Br)cc(Br)c2c1C(=O)c1ccccc1C2=O`, the activity change, negative = cytotoxicity in test [3] was -5.97% [at 19 µM] (inactive); in test [4], -3.72% [at 19 µM] (inactive); in [5], 0.853% [at 19 µM] (inactive); in test [9] it was -8.67% [at 19 µM] (inactive); in test [12], -0.481% [at 18.9 µM] (inactive); in test [14], 9.34% [at 15.8 µM] (inactive). In addition, the activation is 0.208% [at 19 µM] (inactive) in test [20], 1.8% [at 19 µM] (inactive) in test [6], 0.744% [at 19 µM] (inactive) in test [10] and -0.213% [at 11.8 µM] (inactive) in test [17]. Besides, in test [7], the cAMP activity change was 2.44% [at 18.9 µM] (inactive). For the same compound, the activity change, negative = inhibition was -1.61% [at 19 µM] (inactive) in test [8] and 9.35% [at 18.9 µM] (inactive) in [11]. The viability change, negative = cytotoxic in test [13] is 4.07% [at 15.8 µM] (inactive). In addition, the activity, negative = inhibition in [16] was -4.46% [at 10.5 µM] (inactive).

For the compound `CNC(=O)Oc1cccc(N=CN(C)C)c1`, the Potency entry in [2], in [4], in test [5], in [6], in [8] and in [9] was “inactive” in each case. The Potency result in test [10], in test [11], in test [12], in test [13], in test [14] and in test [16] was “inactive” each time. In addition, the compound was classed as inactive in [15] and in test [17].

(Values after PubChem BioAssay (Tox21).)
